Holding throughout (conditions): Compound concentration 20.0 uM
The target of test [1] is Tyrosine-protein kinase ABL1 (Homo sapiens) (UniProt P00519).
The target of test [2] is Bromodomain-containing protein 4 (Homo sapiens) (UniProt O60885).
The target of test [3] is Cyclin-dependent kinase 2 (Homo sapiens) (UniProt P24941).
The target in test [4] is Casein kinase I isoform delta (Homo sapiens) (UniProt P48730).
Test [5] concerns the target Glycogen synthase kinase-3 beta (Homo sapiens) (UniProt P49841).
In test [6] the target is Mitogen-activated protein kinase 1 (Homo sapiens) (UniProt P28482).
The target of test [7] is T1, Aurora kinase A (Homo sapiens) (UniProt O14965).
T1 sequence (whole entry): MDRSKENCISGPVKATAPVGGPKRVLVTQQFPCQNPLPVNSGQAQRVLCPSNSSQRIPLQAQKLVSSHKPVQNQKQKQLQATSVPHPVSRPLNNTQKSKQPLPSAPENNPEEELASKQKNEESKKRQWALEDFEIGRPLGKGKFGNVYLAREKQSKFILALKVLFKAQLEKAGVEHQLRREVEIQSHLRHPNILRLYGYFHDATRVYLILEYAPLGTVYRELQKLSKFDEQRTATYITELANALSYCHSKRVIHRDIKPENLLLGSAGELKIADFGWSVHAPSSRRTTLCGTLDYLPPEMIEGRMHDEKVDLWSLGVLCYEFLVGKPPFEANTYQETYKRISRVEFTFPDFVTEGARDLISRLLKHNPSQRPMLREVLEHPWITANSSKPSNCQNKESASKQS

The target in test [8] is T2, Transcription intermediary factor 1-alpha (Homo sapiens) (UniProt O15164).
T2 sequence (whole entry): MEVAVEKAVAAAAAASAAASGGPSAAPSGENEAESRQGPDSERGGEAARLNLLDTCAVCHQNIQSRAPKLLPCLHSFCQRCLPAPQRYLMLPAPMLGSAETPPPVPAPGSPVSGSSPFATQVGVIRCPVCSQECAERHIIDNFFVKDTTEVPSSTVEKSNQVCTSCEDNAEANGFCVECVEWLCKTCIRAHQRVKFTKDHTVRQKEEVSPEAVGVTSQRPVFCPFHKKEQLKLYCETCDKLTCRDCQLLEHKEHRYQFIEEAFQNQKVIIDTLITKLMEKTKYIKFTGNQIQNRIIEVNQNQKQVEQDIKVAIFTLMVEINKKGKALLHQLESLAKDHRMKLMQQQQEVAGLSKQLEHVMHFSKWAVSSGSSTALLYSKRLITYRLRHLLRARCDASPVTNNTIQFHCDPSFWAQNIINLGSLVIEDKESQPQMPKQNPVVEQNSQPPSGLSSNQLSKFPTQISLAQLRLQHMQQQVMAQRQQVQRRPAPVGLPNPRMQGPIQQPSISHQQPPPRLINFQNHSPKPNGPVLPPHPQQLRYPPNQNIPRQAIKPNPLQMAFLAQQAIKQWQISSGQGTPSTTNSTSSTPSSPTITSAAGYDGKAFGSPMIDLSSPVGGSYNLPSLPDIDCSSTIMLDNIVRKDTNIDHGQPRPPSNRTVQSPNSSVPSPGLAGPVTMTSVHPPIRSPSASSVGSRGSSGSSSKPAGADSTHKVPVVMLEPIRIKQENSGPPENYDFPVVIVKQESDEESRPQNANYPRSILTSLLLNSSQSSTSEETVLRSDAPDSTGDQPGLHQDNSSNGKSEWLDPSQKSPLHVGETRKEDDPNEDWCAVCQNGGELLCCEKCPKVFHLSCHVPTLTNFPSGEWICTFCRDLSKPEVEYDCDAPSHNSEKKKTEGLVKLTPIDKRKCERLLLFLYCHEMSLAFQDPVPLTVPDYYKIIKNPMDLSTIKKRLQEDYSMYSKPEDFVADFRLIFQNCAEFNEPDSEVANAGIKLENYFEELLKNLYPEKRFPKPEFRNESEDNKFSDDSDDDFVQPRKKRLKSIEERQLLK

Residues, ends and D or L forms follow the SMILES beside them. *: point of attachment. Boc = CC(C)(C)OC(=O)*

From ChEMBL document CHEMBL5724796, “Tm Shift (DSF) assay results for EUbOPEN Chemogenomics Library” (2024) come the findings set out here.

Chain of Tyrosine-protein kinase ABL1 (Homo sapiens) (P00519 whole entry): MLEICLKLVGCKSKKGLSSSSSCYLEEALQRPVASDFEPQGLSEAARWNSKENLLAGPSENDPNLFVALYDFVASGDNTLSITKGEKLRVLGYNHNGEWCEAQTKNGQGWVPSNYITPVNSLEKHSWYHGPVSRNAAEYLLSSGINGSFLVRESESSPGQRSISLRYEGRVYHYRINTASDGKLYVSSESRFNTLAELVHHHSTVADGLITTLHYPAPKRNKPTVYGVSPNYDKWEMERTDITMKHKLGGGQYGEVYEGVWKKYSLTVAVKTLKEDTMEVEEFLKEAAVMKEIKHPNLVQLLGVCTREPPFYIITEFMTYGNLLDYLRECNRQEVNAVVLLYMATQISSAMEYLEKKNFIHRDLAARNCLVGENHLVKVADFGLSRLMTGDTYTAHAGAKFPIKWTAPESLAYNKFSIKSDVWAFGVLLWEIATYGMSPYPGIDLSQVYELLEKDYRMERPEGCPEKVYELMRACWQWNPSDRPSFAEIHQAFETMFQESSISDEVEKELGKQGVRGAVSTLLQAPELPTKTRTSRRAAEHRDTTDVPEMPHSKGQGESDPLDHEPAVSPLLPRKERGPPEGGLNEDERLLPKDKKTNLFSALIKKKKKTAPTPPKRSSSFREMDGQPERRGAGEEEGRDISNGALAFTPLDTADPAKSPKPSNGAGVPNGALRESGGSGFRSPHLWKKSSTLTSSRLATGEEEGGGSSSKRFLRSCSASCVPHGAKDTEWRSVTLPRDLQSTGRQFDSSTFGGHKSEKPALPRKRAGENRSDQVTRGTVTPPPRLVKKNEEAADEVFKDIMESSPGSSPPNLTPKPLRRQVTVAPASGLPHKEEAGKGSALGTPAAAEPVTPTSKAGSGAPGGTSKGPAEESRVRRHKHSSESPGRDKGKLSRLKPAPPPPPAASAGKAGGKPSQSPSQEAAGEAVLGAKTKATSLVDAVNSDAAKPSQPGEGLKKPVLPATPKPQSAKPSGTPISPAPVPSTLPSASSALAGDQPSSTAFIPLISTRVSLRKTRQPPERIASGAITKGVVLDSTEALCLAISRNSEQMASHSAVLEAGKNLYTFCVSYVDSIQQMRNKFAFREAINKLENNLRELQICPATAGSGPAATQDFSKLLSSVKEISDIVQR
Chain of Glycogen synthase kinase-3 beta (Homo sapiens) (P49841 whole entry, looked up): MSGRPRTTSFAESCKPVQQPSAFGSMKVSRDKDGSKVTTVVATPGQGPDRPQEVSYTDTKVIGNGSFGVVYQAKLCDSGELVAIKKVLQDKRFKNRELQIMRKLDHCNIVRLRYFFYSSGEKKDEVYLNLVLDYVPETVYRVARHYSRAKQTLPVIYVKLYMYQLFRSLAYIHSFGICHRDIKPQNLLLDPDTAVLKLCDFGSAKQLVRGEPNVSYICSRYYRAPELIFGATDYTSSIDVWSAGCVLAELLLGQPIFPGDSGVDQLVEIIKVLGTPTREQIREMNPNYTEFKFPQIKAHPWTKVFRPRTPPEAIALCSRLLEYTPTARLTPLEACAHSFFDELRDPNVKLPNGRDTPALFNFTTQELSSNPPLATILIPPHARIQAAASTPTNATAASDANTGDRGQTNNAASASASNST
Chain of Casein kinase I isoform delta (Homo sapiens) (P48730 whole entry, looked up, canonical isoform): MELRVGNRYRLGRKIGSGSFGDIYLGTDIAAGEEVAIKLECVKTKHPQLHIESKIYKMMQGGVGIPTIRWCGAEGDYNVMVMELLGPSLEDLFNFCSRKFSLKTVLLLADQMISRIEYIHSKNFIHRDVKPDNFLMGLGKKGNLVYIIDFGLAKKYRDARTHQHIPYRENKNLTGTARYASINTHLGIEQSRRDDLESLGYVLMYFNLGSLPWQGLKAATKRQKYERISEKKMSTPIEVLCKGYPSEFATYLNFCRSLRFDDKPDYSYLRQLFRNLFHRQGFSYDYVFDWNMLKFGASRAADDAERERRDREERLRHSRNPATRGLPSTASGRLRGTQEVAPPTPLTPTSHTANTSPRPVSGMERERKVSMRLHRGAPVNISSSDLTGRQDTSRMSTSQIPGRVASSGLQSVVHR
Chain of Mitogen-activated protein kinase 1 (Homo sapiens) (P28482 whole entry): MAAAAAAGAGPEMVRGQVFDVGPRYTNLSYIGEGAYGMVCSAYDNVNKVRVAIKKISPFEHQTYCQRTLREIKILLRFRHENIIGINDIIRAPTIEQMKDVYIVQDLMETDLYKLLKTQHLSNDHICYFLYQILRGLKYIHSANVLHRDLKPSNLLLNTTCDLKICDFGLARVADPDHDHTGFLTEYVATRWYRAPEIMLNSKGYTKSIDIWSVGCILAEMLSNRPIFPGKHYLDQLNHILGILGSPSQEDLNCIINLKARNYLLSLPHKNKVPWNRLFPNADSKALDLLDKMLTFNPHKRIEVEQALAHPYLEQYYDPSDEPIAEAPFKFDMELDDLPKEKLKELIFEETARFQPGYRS

Regarding `CNCCN(C)Cc1cn[nH]c1-c1ccc(OC2CC(OCCC3CCOCC3)C2)cc1` (stereo not drawn), the ΔTm (usually the shift of the melting midpoint relative to a reference) in test [1] was 0.66 °C; in test [2] it was -1.82 °C; in test [3] it was 0.43 °C; in test [4], 0.19 °C; in test [5], -0.94 °C; in test [6] it was 0.05 °C. The ΔTm in test [7] is -0.58 °C; in test [8], -1.33 °C.

With `CC(C)C(=O)SCCCCCCC(=O)Nc1nc(-c2ccccc2)cs1`, the ΔTm in test [1] was 0.63 °C; in test [2], -1.46 °C; in test [3] it was 0.18 °C; in test [4] it was 0.04 °C; in test [5], 1.11 °C; in test [6], -0.16 °C. In addition, the ΔTm in test [7] is -0.57 °C; in test [8] it was -0.48 °C.

Take `N[C@](CCCCB(O)O)(CCN1CCCCC1)C(=O)O`: the ΔTm in test [1] was 0.12 °C; in test [2] it was 2.02 °C; in test [3], 1.3 °C; in test [4], -0.19 °C; in test [5] it was -0.19 °C; in test [6] it was 0.26 °C. Besides, the results for the ΔTm in test [7] and in test [8] were -1.26 °C and 0.59 °C, respectively.

Regarding `CN(CCC(Oc1ccc(-c2ccccc2)cc1)c1ccc(F)cc1)CC(=O)O` (stereo not drawn), the ΔTm is 0.52 °C in test [1]; 2.4 °C in test [2]; 1.59 °C in test [3]; -0.12 °C in test [4]; -0.74 °C in test [5]; 0.42 °C in test [6]. Moreover, the thermal shift (ΔTm) was -1.88 °C in test [7] and -0.18 °C in test [8].

Consider `CCN(c1cc(-c2ccc(CN3CCOCC3)cc2)cc(C(=O)NCc2c(C)cc(C)[nH]c2=O)c1C)C1CCOCC1`, for which the ΔTm in test [1] is 0.22 °C; in test [2], -1.59 °C; in test [3] it was -0.42 °C; in test [4], 0.03 °C; in test [5], 0 °C; in test [6], -4.86 °C. Besides, the ΔTm was -1.94 °C in test [7] and -2.54 °C in test [8].

Consider `CC(=O)Nc1ccc(-c2cc(-c3ccccc3)nc3cc(C(=O)NCCCn4ccnc4)nn23)cc1`, for which the ΔTm in test [1] was 0.52 °C; in test [2] it was 1.46 °C; in test [3], -0.15 °C; in test [4], 1.15 °C; in test [5], -0.59 °C; in test [6], 0.9 °C. The ΔTm in test [7] is -0.25 °C; in test [8], -2.15 °C.

As for `CC/C(=C(/c1ccc(/C=C/C(=O)O)cc1)c1ccc2[nH]ncc2c1)c1ccc(F)cc1Cl`, the ΔTm in test [1] is -5.16 °C; in test [2] it was -0.16 °C; in test [3] it was -3.66 °C; in test [4], -4.37 °C; in test [5] it was 3.37 °C; in test [6], 0 °C. Moreover, the figures for the ΔTm in test [7] and in test [8] were 1.69 °C and 0 °C, respectively.

With `COc1cc2c(cc1-c1c(C)noc1C)[nH]c1nc(C)nc(-c3ccnc4ccccc34)c12`, the thermal shift (ΔTm) was 0.56 °C in test [1]; 11.5 °C in test [2]; -0.3 °C in test [3]; -0.15 °C in test [4]; 0.97 °C in test [5]; 0.15 °C in test [6]. In addition, the ΔTm was -2.62 °C in test [7] and -0.1 °C in test [8].

Turning to `O=C(c1cc(O)c(O)c([N+](=O)[O-])c1)c1ccccc1F`, the ΔTm in test [1] was 0.42 °C; in test [2] it was -1.18 °C; in test [3], 0.1 °C; in test [4], 0.37 °C; in test [5], 0.05 °C; in test [6], 0.25 °C. The ΔTm in test [7] is -1.23 °C; in test [8], 0.61 °C.

Take `O=C(CNC(=O)[C@H](COP(=O)(O)O)NC(=O)CCc1c[nH]c2ccccc12)NCCCCc1ccccc1`: the ΔTm in test [1] is 0.34 °C; in test [2], -3.51 °C; in test [3], 0.72 °C; in test [4] it was -0.09 °C; in test [5], -0.2 °C; in test [6], 0.17 °C. Further, the ΔTm was -1.56 °C in test [7] and 0.45 °C in test [8].

Regarding `CC(C)[C@H](NC(=O)[C@H](CCC(=O)O)NC(=O)[C@H](C)NC(=O)OC(C)(C)C)C(=O)N[C@H](C=O)CC(=O)O` (Boc-AEVD-aldehyde), the ΔTm in test [1] is 0.28 °C; in test [2], -2.26 °C; in test [3], -0.28 °C; in test [4] it was -0.09 °C; in test [5], -1.03 °C; in test [6], -0.49 °C. Further, the ΔTm was -1.35 °C in test [7] and -0.84 °C in test [8].
